Measured values from PubChem BioAssay AID1645887 (National Center for Advancing Translational Sciences (NCATS), 2021).
Out of some 16,000 compounds screened, about 40 (0.2%) were called active. Inconclusive results (about 1%) are left out. The sample as a whole holds a higher share of actives than the screen did. More than one record can exist for a structure, and the calls need not agree. Values without a mark were called inactive. Calls follow the shape of the dose curve; as a rule, active = well fitted activation curve with a large enough effect; inconclusive = small, poorly fitted or top-dose-only effect, or another doubt; inactive = no such curve, though single readings can be large or run the other way. Residues, ends and D or L forms follow the SMILES beside them.

Biological target: Rap guanine nucleotide exchange factor 4 (Homo sapiens) (UniProt Q8WZA2)
Test: Validation qHTS for agonist of cAMP-regulated guanine nucleotide exchange factor 4 (EPAC2);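 as to activation: exchange makes BODIPY-GDP fluorescence drop when released from Rap1B; series mostly up to about 150 µM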
Conditions: EPAC2 Rap1B BODIPY-GDP exchange, fluorescence; activation: hits give high values
Text: Principle Investigator: Xiaodong Cheng Ph.D.
The University of Texas Medical Branch, […], TX
In multi-cellular eukaryotic organisms, the effects of cAMP are transduced by two ubiquitously-expressed intracellular cAMP receptors, the classic protein kinase A/cAMP-dependent protein kinase (PKA/cAPK) and the more recently discovered exchange protein directly activated by cAMP/cAMP-regulated guanine nucleotide exchange factor (EPAC/cAMP-GEF). Both PKA and EPAC are ubiquitously expressed in all tissues, and an increase in intracellular cAMP levels will lead to the activation of both PKA and EPAC. Therefore, careful dissections of the individual role and relative contribution of EPAC and PKA within the overall cAMP signaling in various model systems are critical for further elucidating the mechanism of cAMP signaling. To date no EPAC-specific antagonists and agonist, as well as isoform-specific agonists have been reported, and developing EPAC-specific pharmacological probes to determine the physiological functions that EPAC play in the overall cAMP-mediated signaling remains a major challenge within the research field. Furthermore, identified regulators of EPAC may lead to new mechanism-based therapeutic strategies specifically targeting the EPAC / cAMP-signaling components as EPAC has been implicated to play important roles in major human pathological conditions such as diabetes, heart disease, and cancer.
This qHTS will be used to screen the Molecular Libraries Small Molecule Repository (MLSMR) as a concentration-titration series using the NCGC unique quantitative screening (qHTS) platform to find activators for EPAC1. In addition, this assay will also be used as a counterscreen for the EPAC2 qHTS. This fluorescent based assay is developed and validated for EPAC1 that measures exchange using EPAC effector Rap1 complex with BODIPY-GDP, a GDP analog with a tethered fluorophores. Activators are identified by monitoring the change in fluorescence signal as the exchanged free BODIPY-GDP has a reduced fluorescence compared to Rap1-bound BODIPY-GDP. Increase in signal (activation) is the desired outcome for the EPAC1 agonist while no activity in this assay is desired for the EPAC2 agonist counterscreen.
[1] de Rooij, J., Zwartkruis, F. J., Verheijen, M. H., Cool, R. H., Nijman, S. M., Wittinghofer, A., and Bos, J.L. (1998) Nature 396, 474-477.
Briefly, three uL of reagents (100 nM EPAC2, 250 nM RAP1B-BODIPY-GDP, 50 uM GDP) were dispensed into a 1536-well Greiner black solid-bottom medium binding assay plate. Controls and test compounds (23 nL) were transferred to the plate via a Kalypsys pin tool equipped with a 1536-pin array. The plates were centrifuged at 1,000 rpm for 15 seconds followed by 5 minute incubation at room temperature. The assay plates were read at 5 minute intervals for 30 minutes in the ViewLux plate reader using 480nm excitation and 540nm emission filters. The results were normalized to the agonist positive control of 6.5 mM cAMP.
% is scaled to controls: 0 for no effect and ±100 for the full control effect; potency is read from the fitted curve at half-maximal effect.

Chain of Rap guanine nucleotide exchange factor 4 (Homo sapiens) (Q8WZA2 whole entry, looked up): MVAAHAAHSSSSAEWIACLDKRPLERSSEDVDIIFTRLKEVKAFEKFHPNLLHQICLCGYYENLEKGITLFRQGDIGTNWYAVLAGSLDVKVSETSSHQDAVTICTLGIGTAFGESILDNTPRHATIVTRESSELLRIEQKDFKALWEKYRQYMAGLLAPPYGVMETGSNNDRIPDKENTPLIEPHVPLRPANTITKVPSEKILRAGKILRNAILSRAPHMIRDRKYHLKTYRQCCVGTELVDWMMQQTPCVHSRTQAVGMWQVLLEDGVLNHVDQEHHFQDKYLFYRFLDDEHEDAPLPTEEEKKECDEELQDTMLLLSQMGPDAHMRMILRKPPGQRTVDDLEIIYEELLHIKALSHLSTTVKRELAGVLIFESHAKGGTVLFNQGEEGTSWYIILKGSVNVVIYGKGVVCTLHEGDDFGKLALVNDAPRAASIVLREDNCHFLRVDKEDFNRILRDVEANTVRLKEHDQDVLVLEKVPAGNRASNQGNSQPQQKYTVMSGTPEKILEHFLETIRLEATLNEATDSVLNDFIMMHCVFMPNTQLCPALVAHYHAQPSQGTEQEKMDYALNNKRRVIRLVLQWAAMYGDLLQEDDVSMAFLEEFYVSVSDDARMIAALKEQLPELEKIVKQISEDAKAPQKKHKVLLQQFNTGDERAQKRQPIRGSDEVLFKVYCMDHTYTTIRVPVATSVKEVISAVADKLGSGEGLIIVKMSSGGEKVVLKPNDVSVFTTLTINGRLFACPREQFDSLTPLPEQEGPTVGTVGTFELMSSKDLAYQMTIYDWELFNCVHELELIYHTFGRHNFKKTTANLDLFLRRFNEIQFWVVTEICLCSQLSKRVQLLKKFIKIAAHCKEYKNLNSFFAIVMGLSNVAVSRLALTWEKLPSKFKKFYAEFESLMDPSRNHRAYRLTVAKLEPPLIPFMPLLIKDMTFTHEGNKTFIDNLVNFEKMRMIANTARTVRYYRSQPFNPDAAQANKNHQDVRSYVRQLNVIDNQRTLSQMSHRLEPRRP

| Structure (SMILES) | activation | Potency |
| --- | --- | --- |
| CN(CCO)C(=O)c1cn(C2CCCN(Cc3ccc(C(F)(F)F)cc3)C2)nn1 (centres undefined) | -15.8% |  |
| CCOC(=O)Nc1ccc(NCc2ccc(F)cc2)nc1N |  | 112 µM (active) |
| O=c1c(-c2ccccc2)nc2cnc(Oc3ccccc3)nc2n1Cc1cccs1 | -18.6% |  |
| CC1CN(c2cc3c(cc2F)c(=O)c(C(=O)O)cn3-c2ccc(F)cc2F)CCN1 (centres undefined) | -22.2% |  |
| CC(C)NC(=O)N1CCC2(CC1)CCN(S(=O)(=O)c1ccccc1)CC2 | -7.09% |  |
| CCCCCCCCCC[n+]1ccc(/C=C/c2c[nH]c3ccccc23)c2ccccc21 | -5.9% |  |
| CC(C)CCCC(C)C1CCC2C3C(=O)C=C4CC(O)CC[C@@]4(C)C3CC[C@@]12C (some centres undefined) | -16% |  |
| Cc1cccc(CN2Cc3cccc4c3[C@H](C=CC4)CC2=O)c1 | -35.8% |  |
| CCN(CC)CCCC(C)Nc1cc(/C=C/c2ccccc2Cl)nc2cc(Cl)ccc12 (centres undefined) | 16.5% |  |
| O=C(O)[C@@H]1CN[C@@H](C(=O)O)C1 | 11.8% |  |
| CC(=O)OCC1=C(C(=O)O)N2C(=O)C(NC(=O)CSc3ccncc3)[C@@H]2SC1 (some centres undefined) | -16.2% |  |
| CC1(C)CCC2=C(O1)c1ccccc1C(=O)C2=O | 17.8% | 70.8 µM (active) |
| Cc1ccc(N)cc1O | 2.89% |  |
| Cc1cc(=O)oc2c(O)c(O)ccc12 | -5.12% |  |
| CCNc1ncc2nc(-c3cccs3)c(=O)n(CCc3ccccc3)c2n1 | -14% |  |
| c1ccc2nc3ccccc3cc2c1 | -8.02% |  |
| COc1ccccc1-c1ccnc(-n2ncc(C(=O)NCc3cccnc3)c2C)n1 | 8.95% |  |
| COc1ccc(OC)c(CN2CCCC(c3nc(-c4ccncc4)ncc3-c3ccccc3C)C2)c1 (centres undefined) | -2.68% |  |
| COc1ccccc1C1CN(CCNC(=O)c2ccc3c(c2)OCCO3)Cc2ccccc2O1 (centres undefined) | 10.6% |  |
| O=c1c(-c2ccc(F)cc2)nc2cnc(Oc3cccc(Cl)c3)nc2n1C[C@H]1CCCO1 | 10.2% |  |
| COc1ccccc1CNc1ccnc(-c2ccoc2)n1 | -10.4% |  |
| CC(C)NC(=O)[C@@H]1C[C@@H](Sc2ccccn2)CN1C1CCN(C)CC1 | -0.85% |  |
| CC(=O)[C@]1(O)Cc2c(O)c3c(c(O)c2[C@@H](O[C@H]2C[C@H](N)[C@H](O)[C@H](C)O2)C1)C(=O)c1ccccc1C3=O |  | 100 µM (active) |
| CCNc1ncc2nc(-c3ccccc3)c(=O)n(CCc3ccccc3)c2n1 | 4.35% |  |
| COCC(=O)N1CCC2(CC1)CN(c1cccc(-c3ccccc3)c1)C2 | -17% |  |
| O=C(O)COc1ccc(CCNS(=O)(=O)c2ccccc2)s1 | 2.15% |  |

| Structure (SMILES) | activation | Potency |
| --- | --- | --- |
| Nc1cc(N)cc(N)c1 |  | 50.1 µM (active) |
| CC(C)CC(NC(=O)CN)C(=O)NC(Cc1ccccc1)C(=O)O (stereo not drawn) (H-Gly-Leu-Phe-OH; configuration not given here) | -3.33% |  |
| Cc1cnc2ccccc2c1/C=C/c1ccc(N(C)C)cc1 | 20.8% |  |
| O=S1(=O)CCOCCCN1Cc1cccc(F)c1 | -1.25% |  |
| CC(=O)OC1CCC2(C)C3CC(=O)C4(C)C(CC5OC6(CCC(C)CO6)C(C)C54)C3CC[C@H]2C1 (some centres undefined) | -13.5% |  |
| N#CC[C@H](Cc1ccccc1)N1CC[C@@H](NC(=O)OCc2ccccc2)CCC1=O | -28.7% |  |
| CCN(CC)CCCC(C)Nc1c2ccc(Cl)cc2nc2ccc(OC)cc12 (centres undefined) |  | 89.1 µM (active) |
| CC(=O)N[C@@H]1C(O[C@H]2O[C@H](C(=O)O)C(O)[C@H](O)[C@H]2O)[C@H](O)[C@@H](CO)O[C@H]1O[C@@H]1C(C(=O)O)O[C@@H](O[C@H]2[C@H](O)[C@@H](CO)OC(O)[C@@H]2NC(C)=O)[C@H](O)[C@H]1O (some centres undefined) | -11.1% |  |
| O=C(c1cccc(F)c1)N1CCC2(CC1)CN(c1ccccc1)C2 | 4.44% |  |
| COc1ccc2c(c1)-c1nc(-n3ncc(C(=O)NCC4CCCN(C)C4)c3C3CC3)ncc1CC2 (centres undefined) | 1.91% |  |
| C[N+](C)(CCOc1ccccc1)Cc1cccs1 | -2.61% |  |
| CN(C)CCc1c[nH]c2ccc(CS(=O)(=O)N3CCCC3)cc12 | -8.07% |  |
| O=c1c(-c2ccc(Cl)cc2)nc2cnc(N3CCOCC3)nc2n1Cc1ccc(F)cc1 | -11.5% |  |
| NC(=S)c1ccc[n+]([C@@H]2O[C@@H](COP(=O)([O-])OP(=O)(O)OC[C@H]3O[C@@H](n4cnc5c(N)ncnc54)[C@H](OP(=O)(O)O)[C@@H]3O)C(O)C2O)c1 (some centres undefined) | -34.4% |  |
| Nc1ccc2cc3ccc(N)cc3nc2c1 |  | 89.1 µM (active) |
| COc1cccc(Cn2c(=O)c(C)nc3cnc(N4CCOCC4)nc32)c1 | 1.39% |  |
| O=C(c1cc(C(F)(F)F)cc(C(F)(F)F)c1)N1CCC2(CCCN(Cc3ccccc3)C2)CC1 | -6.26% |  |
| COc1cc(/C(C)=C/c2ccccc2)c2c(c1)oc1ccccc12 | -19% |  |
| O=C1[C@H](Cc2ccccc2)NC/C=C\C[C@@H](c2ccc(Cl)cc2)N1Cc1ccccc1 | -43% |  |
| CC(N)(COP(=O)(O)O)C(=O)O (centres undefined) | 4.78% |  |
| O=C(O)CCC(=O)OC[C@@H](NC(=O)C(Cl)Cl)C(O)c1ccc([N+](=O)[O-])cc1 (some centres undefined) | -9.09% |  |
| CCOC(=O)CCC(=O)O[C@H]1C(O[C@@H]2C(C)[C@H](O[C@H]3C[C@@](C)(OC)C(O)C(C)O3)C(C)C(=O)OC(CC)[C@@](C)(O)C(O)[C@H](C)C(=O)C(C)C[C@]2(C)O)OC(C)CC1N(C)C (some centres undefined) | -16.2% |  |
| COc1ccc(C(=O)C[n+]2cccc3cccc(O)c32)cc1 | -13.2% |  |
| C=CCN1[C@@H](Cc2ccccc2)COCCS1(=O)=O | -11.2% |  |
| N#CCCn1c(=O)c(-c2cccs2)nc2cnc(Nc3ccccc3)nc21 | -2.03% |  |
| FC(F)(F)C(Cl)Br (centres undefined) | -29.1% |  |

| Structure (SMILES) | activation | Potency |
| --- | --- | --- |
| C[C@@H]1CN(Cc2ccc3c(c2)CN(Cc2cccc4c2OCO4)CCO3)C[C@H](C)O1 | -2.91% |  |
| CC1(S(=O)(=O)O)CC(=O)c2ccccc2C1=O (centres undefined) | 3.25% |  |
| O=C1CCNCCN1[C@H](CO)c1ccccc1 | -16.1% |  |
| CCCCCCCCCCCCCCCC[n+]1ccc(/C=C/c2c(C)[nH]c3ccccc23)cc1 | -30% |  |
| CC1=CC(=O)c2ccccc2C1=O | -29.9% |  |
| O=C(C[N+]12CCCc3cccc(c31)CCC2)c1ccccc1 | -2.28% |  |
| COc1ccc(C(=O)N2CCC3(CC2)c2ccccc2[C@@H](NC(=O)c2ccccn2)[C@@H]3OC)c(O)c1 | 3.44% |  |
| Cc1cccnc1-c1cccc2c1OC(CNC(=O)C(=O)c1ccccc1)C2 (centres undefined) | -7.04% |  |
| COc1ccccc1CNc1ncncc1-c1ccccc1CN(C)C | -6.39% |  |
| COc1ccc(CN([C@H](CO)CC(C)C)S(=O)(=O)N(Cc2ccccc2)[C@H](CO)CC(C)C)cc1 | -27.3% |  |
| C[n+]1c2cc(N)ccc2cc2ccc(N)cc21 (tested in a mixture with another compound) |  | 22.4 µM (active) |
| Cc1cc2c(c(-c3cnccn3)c1)OC(CNC(=O)c1cc(Cl)ccc1F)C2 (centres undefined) | 5.25% |  |
| CN(C)C(=O)c1ccc(-c2cc(NCc3cccs3)ncn2)cc1 | -16.8% |  |
| Cc1noc(C)c1-c1nc(NCc2cccnc2)c2ccccc2n1 | -6.22% |  |
| OC(C1=C/C(=C\c2ccncc2)c2ccccc21)c1ccncc1 (centres undefined) | -21.2% |  |
| COc1ccccc1/C=C\C(=O)OC[C@@H]1CCCN2CCCC[C@H]12 | -21.1% |  |
| CC(=O)O[C@H]1C[C@H]2CC[C@@H]3[C@H]4C[C@@H]([N+]5(C)CCCCC5)[C@@H](OC(C)=O)[C@]4(C)CC[C@@H]3[C@@]2(C)C[C@@H]1[N+]1(C)CCCCC1 | -8.62% |  |
| CN(C)C(=O)c1ccc(-c2nc(N3CCOCC3)c3ccccc3n2)cc1 | -5.48% |  |
| Cc1c(C(=O)N(C)Cc2cscn2)sc2ncnc(NC[C@H]3CCc4ccccc4O3)c12 | -2.34% |  |
| OC(c1ccc2c(c1)CN(Cc1cccn1-c1ncccn1)CCO2)C1CCCCC1 (centres undefined) | -21.5% |  |
| O=C(Nc1ccc(C(F)(F)F)cc1[N+](=O)[O-])O[C@H]1[C@H](Cc2ccccc2)NS(=O)(=O)[C@H]2C[C@@H]3C=C[C@]12O3 | -19.6% |  |
| COCCn1c(=O)c(-c2ccc(F)cc2)nc2cnc(Nc3cccc(OC)c3)nc21 | 6.42% |  |
| [C-]#[N+]c1cc(-c2ccncc2)c(C)[nH]c1=O | -4.45% |  |
| C=C[C@@H]1c2cc(C)ccc2N(S(=O)(=O)c2ccc(C)cc2)[C@H](c2ccc(OC(C)=O)cc2)C1(C#N)C#N | -9.82% |  |
| CO[C@H]1[C@H](NC(=O)c2ccsc2)c2ccccc2C12CCN(Cc1c(O)ccc3ccccc13)CC2 | -7.57% |  |
| CC(=O)Oc1ccc2c(c1)CCC1C2CC[C@]2(C)C(OC(C)=O)CCC12 (some centres undefined) | -1.9% |  |
